Test results from PMC7862700, “An all-to-all approach to the identification of sequence-specific readers for epigenetic DNA modifications on cytosine”.

Columns and labels:
Assay in all cases: DAPPL (digital affinity profiling via proximity ligation, sequencing); 10 mM Tris-HCl pH 7.5, 50 mM NaCl, 1 mM DTT, 4% glycerol, room temperature, 30 min; GST-TFs on glutathione beads, 16-mer random dsDNA library, 0.1% formaldehyde crosslink after washing; high values mean tight binding
[1] = target: T1, FEV (Homo sapiens, UniProt Q99581 1-238); settings: protein: recombinant; tags: N-terminal GST; dsDNA, one strand shown
T1 sequence: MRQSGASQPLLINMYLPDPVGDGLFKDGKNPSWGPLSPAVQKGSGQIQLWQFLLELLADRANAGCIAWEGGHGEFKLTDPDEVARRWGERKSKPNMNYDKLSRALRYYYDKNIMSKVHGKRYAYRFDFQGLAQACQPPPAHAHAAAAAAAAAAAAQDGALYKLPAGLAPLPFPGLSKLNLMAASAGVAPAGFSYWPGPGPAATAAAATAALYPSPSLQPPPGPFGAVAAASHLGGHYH
Procedure, shortened: (§1)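 Human transcription factors carrying a GST fusion were produced in yeast, bound to glutathione beads, tagged with DNA barcodes and pooled together with a tag-only sample. Each pool was held with 200 nmole of a random double-stranded 16-mer DNA library in Tris/NaCl/DTT/glycerol buffer for 30 min at room temperature, then washed, crosslinked in 0.1% formaldehyde, proximity-ligated with BsaI/T4 ligase (1 h, 37 °C), PCR-amplified and sequenced on an Illumina NextSeq500. Binding signal is the read frequency of each hexamer for a given factor divided by its frequency in the tag-only sample.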

[2] = target: ETV5 (Homo sapiens, UniProt P41161 1-510); settings: protein: recombinant; tags: N-terminal GST; dsDNA, one strand shown
Procedure, shortened: as §1

[3] = target: HSF1 (Homo sapiens, UniProt Q00613 1-529); settings: protein: recombinant; tags: N-terminal GST; chain copies: 3; dsDNA, one strand shown
Procedure, shortened: as §1

[4] = target: T2, SPIC (Homo sapiens, UniProt Q8N5J4 1-248); settings: protein: recombinant; tags: N-terminal GST; dsDNA, one strand shown
T2 sequence: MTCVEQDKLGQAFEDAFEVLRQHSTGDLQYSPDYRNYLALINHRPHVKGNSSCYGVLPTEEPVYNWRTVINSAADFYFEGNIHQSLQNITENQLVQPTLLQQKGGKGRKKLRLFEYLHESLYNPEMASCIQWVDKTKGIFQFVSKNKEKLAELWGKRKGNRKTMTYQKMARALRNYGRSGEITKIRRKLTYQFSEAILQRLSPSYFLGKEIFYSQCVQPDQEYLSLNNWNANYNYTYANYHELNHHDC
Procedure, shortened: as §1

[5] = target: ELF4 (Homo sapiens, UniProt Q99607 1-663); settings: protein: recombinant; tags: N-terminal GST; dsDNA, one strand shown
Procedure, shortened: as §1

[6] = target: T3, ELK4 (Homo sapiens, UniProt P28324-2 1-405); settings: protein: recombinant; tags: N-terminal GST; dsDNA, one strand shown
T3 sequence: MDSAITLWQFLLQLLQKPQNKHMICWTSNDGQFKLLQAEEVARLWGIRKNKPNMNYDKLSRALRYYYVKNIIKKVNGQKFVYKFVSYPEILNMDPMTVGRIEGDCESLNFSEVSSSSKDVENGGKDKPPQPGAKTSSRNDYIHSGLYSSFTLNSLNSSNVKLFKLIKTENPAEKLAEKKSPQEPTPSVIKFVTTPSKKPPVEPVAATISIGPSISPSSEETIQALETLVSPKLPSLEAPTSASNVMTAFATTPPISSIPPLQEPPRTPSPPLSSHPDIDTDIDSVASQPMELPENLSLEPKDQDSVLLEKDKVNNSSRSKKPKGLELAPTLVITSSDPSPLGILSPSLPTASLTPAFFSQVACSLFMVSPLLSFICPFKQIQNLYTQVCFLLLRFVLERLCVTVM
Procedure, shortened: as §1

[7] = target: T4, ETV2 (Homo sapiens, UniProt O00321 1-342); settings: protein: recombinant; tags: N-terminal GST; dsDNA, one strand shown
T4 sequence: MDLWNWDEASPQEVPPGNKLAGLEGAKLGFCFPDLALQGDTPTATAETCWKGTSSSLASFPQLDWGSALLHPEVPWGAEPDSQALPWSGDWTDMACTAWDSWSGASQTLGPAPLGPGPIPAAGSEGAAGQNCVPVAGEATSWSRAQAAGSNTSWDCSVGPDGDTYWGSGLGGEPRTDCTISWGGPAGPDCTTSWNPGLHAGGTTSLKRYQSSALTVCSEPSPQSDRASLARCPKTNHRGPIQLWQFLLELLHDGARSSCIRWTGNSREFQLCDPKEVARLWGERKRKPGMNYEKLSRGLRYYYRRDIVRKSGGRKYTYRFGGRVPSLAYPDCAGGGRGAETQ
Procedure, shortened: as §1

[8] = target: T5, ELF3 (Homo sapiens, UniProt P78545 1-371); settings: protein: recombinant; tags: N-terminal GST; dsDNA, one strand shown
T5 sequence: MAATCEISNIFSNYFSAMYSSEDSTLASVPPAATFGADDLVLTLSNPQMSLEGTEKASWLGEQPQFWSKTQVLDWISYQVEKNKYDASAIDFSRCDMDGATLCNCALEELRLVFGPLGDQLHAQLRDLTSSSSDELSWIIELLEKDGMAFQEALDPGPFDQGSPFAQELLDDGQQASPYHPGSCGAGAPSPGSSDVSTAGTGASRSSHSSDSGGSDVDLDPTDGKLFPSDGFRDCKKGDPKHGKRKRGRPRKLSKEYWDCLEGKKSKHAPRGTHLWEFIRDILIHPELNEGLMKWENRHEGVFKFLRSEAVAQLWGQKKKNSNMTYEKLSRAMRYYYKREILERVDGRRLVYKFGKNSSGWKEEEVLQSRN
Procedure, shortened: as §1

[9] = target: CRX (Homo sapiens, UniProt O43186 1-299); settings: protein: recombinant; tags: N-terminal GST; dsDNA, one strand shown
Procedure, shortened: as §1

[10] = target: ETV1 (Homo sapiens, UniProt P50549 1-477); settings: protein: recombinant; tags: N-terminal GST; dsDNA, one strand shown
Procedure, shortened: as §1

ETV1, sequence (P50549 whole entry): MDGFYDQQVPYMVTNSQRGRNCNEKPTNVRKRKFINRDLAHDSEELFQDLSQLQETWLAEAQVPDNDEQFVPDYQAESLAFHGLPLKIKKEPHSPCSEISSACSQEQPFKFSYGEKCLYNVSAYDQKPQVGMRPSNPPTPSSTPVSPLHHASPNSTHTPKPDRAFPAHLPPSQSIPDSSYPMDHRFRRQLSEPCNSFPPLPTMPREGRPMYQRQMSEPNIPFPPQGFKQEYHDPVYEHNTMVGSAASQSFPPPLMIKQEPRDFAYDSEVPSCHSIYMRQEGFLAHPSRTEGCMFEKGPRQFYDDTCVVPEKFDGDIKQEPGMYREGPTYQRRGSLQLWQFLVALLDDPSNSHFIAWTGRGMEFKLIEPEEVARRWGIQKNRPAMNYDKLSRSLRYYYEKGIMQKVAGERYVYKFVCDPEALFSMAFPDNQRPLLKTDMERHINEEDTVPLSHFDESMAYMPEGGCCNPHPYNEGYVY
CRX, sequence (O43186 whole entry): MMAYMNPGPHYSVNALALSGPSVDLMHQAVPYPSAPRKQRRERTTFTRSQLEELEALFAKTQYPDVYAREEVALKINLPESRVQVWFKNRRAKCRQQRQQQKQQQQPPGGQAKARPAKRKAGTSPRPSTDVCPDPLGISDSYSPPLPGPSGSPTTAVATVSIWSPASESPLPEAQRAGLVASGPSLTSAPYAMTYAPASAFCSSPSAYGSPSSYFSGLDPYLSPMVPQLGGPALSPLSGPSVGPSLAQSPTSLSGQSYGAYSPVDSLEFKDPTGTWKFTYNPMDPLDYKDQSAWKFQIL
ELF4, sequence (Q99607 whole entry): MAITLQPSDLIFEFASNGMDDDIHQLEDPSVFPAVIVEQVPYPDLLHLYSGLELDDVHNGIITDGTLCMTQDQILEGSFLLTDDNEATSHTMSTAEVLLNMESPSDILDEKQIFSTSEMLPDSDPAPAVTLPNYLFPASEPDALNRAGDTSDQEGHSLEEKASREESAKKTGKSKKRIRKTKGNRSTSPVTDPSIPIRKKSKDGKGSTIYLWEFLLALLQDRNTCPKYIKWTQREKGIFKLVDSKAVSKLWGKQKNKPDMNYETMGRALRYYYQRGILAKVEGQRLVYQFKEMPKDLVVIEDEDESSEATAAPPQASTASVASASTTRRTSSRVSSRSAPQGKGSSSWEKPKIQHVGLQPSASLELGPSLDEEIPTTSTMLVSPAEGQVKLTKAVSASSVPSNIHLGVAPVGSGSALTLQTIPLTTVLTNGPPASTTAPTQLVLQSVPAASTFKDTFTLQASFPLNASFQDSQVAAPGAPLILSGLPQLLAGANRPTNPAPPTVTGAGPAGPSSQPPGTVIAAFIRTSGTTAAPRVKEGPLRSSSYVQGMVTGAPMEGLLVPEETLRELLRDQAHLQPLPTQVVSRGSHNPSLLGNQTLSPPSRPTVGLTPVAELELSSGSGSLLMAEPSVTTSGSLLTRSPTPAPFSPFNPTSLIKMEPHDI
ETV5, sequence (P41161 whole entry): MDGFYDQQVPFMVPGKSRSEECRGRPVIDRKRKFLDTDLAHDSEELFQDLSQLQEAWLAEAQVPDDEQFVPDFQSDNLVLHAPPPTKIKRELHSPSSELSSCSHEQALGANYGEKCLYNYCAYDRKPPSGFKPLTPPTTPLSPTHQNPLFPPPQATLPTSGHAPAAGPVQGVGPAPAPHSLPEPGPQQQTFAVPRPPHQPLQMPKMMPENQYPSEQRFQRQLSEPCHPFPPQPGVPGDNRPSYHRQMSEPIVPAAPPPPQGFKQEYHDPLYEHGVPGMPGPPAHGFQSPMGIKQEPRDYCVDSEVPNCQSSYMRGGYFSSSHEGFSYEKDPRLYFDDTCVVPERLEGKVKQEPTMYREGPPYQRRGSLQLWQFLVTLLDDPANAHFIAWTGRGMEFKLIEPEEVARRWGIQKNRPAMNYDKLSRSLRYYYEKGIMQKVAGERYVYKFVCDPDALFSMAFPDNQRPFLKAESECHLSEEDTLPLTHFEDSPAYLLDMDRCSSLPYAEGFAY
HSF1, sequence (Q00613 whole entry): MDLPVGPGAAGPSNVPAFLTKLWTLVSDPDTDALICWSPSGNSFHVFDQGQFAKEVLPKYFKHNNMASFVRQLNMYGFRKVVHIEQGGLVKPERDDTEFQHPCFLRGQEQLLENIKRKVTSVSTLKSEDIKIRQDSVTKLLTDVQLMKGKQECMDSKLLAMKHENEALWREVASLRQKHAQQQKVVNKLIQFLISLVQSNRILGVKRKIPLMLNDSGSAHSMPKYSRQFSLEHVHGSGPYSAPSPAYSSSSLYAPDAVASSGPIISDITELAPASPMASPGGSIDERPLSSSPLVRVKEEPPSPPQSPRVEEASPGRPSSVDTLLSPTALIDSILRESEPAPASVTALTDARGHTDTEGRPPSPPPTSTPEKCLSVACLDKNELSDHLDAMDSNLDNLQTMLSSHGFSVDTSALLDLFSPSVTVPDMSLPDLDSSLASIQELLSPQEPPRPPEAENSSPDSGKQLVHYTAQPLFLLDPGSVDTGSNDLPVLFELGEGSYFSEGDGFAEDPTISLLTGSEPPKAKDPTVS

Sequence	binding signal [1]	binding signal [2]	binding signal [3]	binding signal [4]	binding signal [5]	binding signal [6]	binding signal [7]	binding signal [8]	binding signal [9]	binding signal [10]
AAGAAA	1.15 fold enrichment (6-mer frequency, TF over GST control)	1.19 fold enrichment (6-mer frequency, TF over GST control)	1.75 fold enrichment (6-mer frequency, TF over GST control)	1.19 fold enrichment (6-mer frequency, TF over GST control)	1.19 fold enrichment (6-mer frequency, TF over GST control)	1.18 fold enrichment (6-mer frequency, TF over GST control)	1.18 fold enrichment (6-mer frequency, TF over GST control)	1.23 fold enrichment (6-mer frequency, TF over GST control)	1.29 fold enrichment (6-mer frequency, TF over GST control)	1.2 fold enrichment (6-mer frequency, TF over GST control)
TTAGCT	1.2 fold enrichment (6-mer frequency, TF over GST control)	1.2 fold enrichment (6-mer frequency, TF over GST control)	1.82 fold enrichment (6-mer frequency, TF over GST control)	1.16 fold enrichment (6-mer frequency, TF over GST control)	1.28 fold enrichment (6-mer frequency, TF over GST control)	1.24 fold enrichment (6-mer frequency, TF over GST control)	1.28 fold enrichment (6-mer frequency, TF over GST control)	1.18 fold enrichment (6-mer frequency, TF over GST control)	2.63 fold enrichment (6-mer frequency, TF over GST control)	1.2 fold enrichment (6-mer frequency, TF over GST control)
CTCCTC	1.37 fold enrichment (6-mer frequency, TF over GST control)	1.23 fold enrichment (6-mer frequency, TF over GST control)	1.16 fold enrichment (6-mer frequency, TF over GST control)	1.3 fold enrichment (6-mer frequency, TF over GST control)	1.47 fold enrichment (6-mer frequency, TF over GST control)	1.41 fold enrichment (6-mer frequency, TF over GST control)	1.39 fold enrichment (6-mer frequency, TF over GST control)	1.3 fold enrichment (6-mer frequency, TF over GST control)	1.08 fold enrichment (6-mer frequency, TF over GST control)	1.39 fold enrichment (6-mer frequency, TF over GST control)
TATGGG	1.13 fold enrichment (6-mer frequency, TF over GST control)	1.18 fold enrichment (6-mer frequency, TF over GST control)	1.1 fold enrichment (6-mer frequency, TF over GST control)	1.32 fold enrichment (6-mer frequency, TF over GST control)	1.18 fold enrichment (6-mer frequency, TF over GST control)	1.14 fold enrichment (6-mer frequency, TF over GST control)	1.11 fold enrichment (6-mer frequency, TF over GST control)	1.18 fold enrichment (6-mer frequency, TF over GST control)	1.36 fold enrichment (6-mer frequency, TF over GST control)	1.2 fold enrichment (6-mer frequency, TF over GST control)
TCTAGT	1.03 fold enrichment (6-mer frequency, TF over GST control)	1.06 fold enrichment (6-mer frequency, TF over GST control)	2.32 fold enrichment (6-mer frequency, TF over GST control)	1.18 fold enrichment (6-mer frequency, TF over GST control)	1.09 fold enrichment (6-mer frequency, TF over GST control)	1.17 fold enrichment (6-mer frequency, TF over GST control)	1.04 fold enrichment (6-mer frequency, TF over GST control)	1.28 fold enrichment (6-mer frequency, TF over GST control)	1.37 fold enrichment (6-mer frequency, TF over GST control)	1.01 fold enrichment (6-mer frequency, TF over GST control)
TTTCTC	1.52 fold enrichment (6-mer frequency, TF over GST control)	1.53 fold enrichment (6-mer frequency, TF over GST control)	2.63 fold enrichment (6-mer frequency, TF over GST control)	1.55 fold enrichment (6-mer frequency, TF over GST control)	1.6 fold enrichment (6-mer frequency, TF over GST control)	1.78 fold enrichment (6-mer frequency, TF over GST control)	1.65 fold enrichment (6-mer frequency, TF over GST control)	1.86 fold enrichment (6-mer frequency, TF over GST control)	1.67 fold enrichment (6-mer frequency, TF over GST control)	1.46 fold enrichment (6-mer frequency, TF over GST control)
CTTATT	1.46 fold enrichment (6-mer frequency, TF over GST control)	1.42 fold enrichment (6-mer frequency, TF over GST control)	1.87 fold enrichment (6-mer frequency, TF over GST control)	1.62 fold enrichment (6-mer frequency, TF over GST control)	1.43 fold enrichment (6-mer frequency, TF over GST control)	1.49 fold enrichment (6-mer frequency, TF over GST control)	1.5 fold enrichment (6-mer frequency, TF over GST control)	1.51 fold enrichment (6-mer frequency, TF over GST control)	2.55 fold enrichment (6-mer frequency, TF over GST control)	1.52 fold enrichment (6-mer frequency, TF over GST control)
CTGAAC	1.35 fold enrichment (6-mer frequency, TF over GST control)	1.41 fold enrichment (6-mer frequency, TF over GST control)	1.33 fold enrichment (6-mer frequency, TF over GST control)	1.31 fold enrichment (6-mer frequency, TF over GST control)	1.3 fold enrichment (6-mer frequency, TF over GST control)	1.44 fold enrichment (6-mer frequency, TF over GST control)	1.35 fold enrichment (6-mer frequency, TF over GST control)	1.44 fold enrichment (6-mer frequency, TF over GST control)	1.23 fold enrichment (6-mer frequency, TF over GST control)	1.43 fold enrichment (6-mer frequency, TF over GST control)
TAAACG	1.12 fold enrichment (6-mer frequency, TF over GST control)	1.07 fold enrichment (6-mer frequency, TF over GST control)	1.19 fold enrichment (6-mer frequency, TF over GST control)	1.05 fold enrichment (6-mer frequency, TF over GST control)	1.13 fold enrichment (6-mer frequency, TF over GST control)	1.2 fold enrichment (6-mer frequency, TF over GST control)	1.09 fold enrichment (6-mer frequency, TF over GST control)	1.07 fold enrichment (6-mer frequency, TF over GST control)	1.44 fold enrichment (6-mer frequency, TF over GST control)	1.13 fold enrichment (6-mer frequency, TF over GST control)
CCGCTC	1.61 fold enrichment (6-mer frequency, TF over GST control)	1.46 fold enrichment (6-mer frequency, TF over GST control)	1.24 fold enrichment (6-mer frequency, TF over GST control)	1.53 fold enrichment (6-mer frequency, TF over GST control)	1.6 fold enrichment (6-mer frequency, TF over GST control)	1.65 fold enrichment (6-mer frequency, TF over GST control)	1.52 fold enrichment (6-mer frequency, TF over GST control)	1.54 fold enrichment (6-mer frequency, TF over GST control)	1.21 fold enrichment (6-mer frequency, TF over GST control)	1.45 fold enrichment (6-mer frequency, TF over GST control)
CCGAAT	1.16 fold enrichment (6-mer frequency, TF over GST control)	1.14 fold enrichment (6-mer frequency, TF over GST control)	1.64 fold enrichment (6-mer frequency, TF over GST control)	1.29 fold enrichment (6-mer frequency, TF over GST control)	1.16 fold enrichment (6-mer frequency, TF over GST control)	1.06 fold enrichment (6-mer frequency, TF over GST control)	1.12 fold enrichment (6-mer frequency, TF over GST control)	1.16 fold enrichment (6-mer frequency, TF over GST control)	1.33 fold enrichment (6-mer frequency, TF over GST control)	1.19 fold enrichment (6-mer frequency, TF over GST control)
CTAAGA	1.08 fold enrichment (6-mer frequency, TF over GST control)	1.24 fold enrichment (6-mer frequency, TF over GST control)	1.64 fold enrichment (6-mer frequency, TF over GST control)	1.18 fold enrichment (6-mer frequency, TF over GST control)	1.27 fold enrichment (6-mer frequency, TF over GST control)	1.16 fold enrichment (6-mer frequency, TF over GST control)	1.2 fold enrichment (6-mer frequency, TF over GST control)	1.24 fold enrichment (6-mer frequency, TF over GST control)	2.05 fold enrichment (6-mer frequency, TF over GST control)	1.22 fold enrichment (6-mer frequency, TF over GST control)
TTGCGA	1.08 fold enrichment (6-mer frequency, TF over GST control)	1.15 fold enrichment (6-mer frequency, TF over GST control)	1.24 fold enrichment (6-mer frequency, TF over GST control)	1.35 fold enrichment (6-mer frequency, TF over GST control)	1.14 fold enrichment (6-mer frequency, TF over GST control)	1.11 fold enrichment (6-mer frequency, TF over GST control)	1.1 fold enrichment (6-mer frequency, TF over GST control)	1.16 fold enrichment (6-mer frequency, TF over GST control)	1.15 fold enrichment (6-mer frequency, TF over GST control)	1.15 fold enrichment (6-mer frequency, TF over GST control)
GTATTT	1.6 fold enrichment (6-mer frequency, TF over GST control)	1.59 fold enrichment (6-mer frequency, TF over GST control)	1.5 fold enrichment (6-mer frequency, TF over GST control)	1.66 fold enrichment (6-mer frequency, TF over GST control)	1.59 fold enrichment (6-mer frequency, TF over GST control)	1.52 fold enrichment (6-mer frequency, TF over GST control)	1.69 fold enrichment (6-mer frequency, TF over GST control)	1.39 fold enrichment (6-mer frequency, TF over GST control)	1.73 fold enrichment (6-mer frequency, TF over GST control)	1.64 fold enrichment (6-mer frequency, TF over GST control)
